A549 viability – A549 cytotoxicity, counter-screen for Nrf2 inhibitors; A549 ARE-Fluc cells, CellTiter-Fluor viability, 18-24 h; Potency, µM (doses to about 46 µM), inactives show at the highest dose activity change, negative = cytotoxicity, actives largely listed as inhibitors; 390,000 tested, 0.16% active; AID 504648; note: potency is the fitted concentration of half-maximal effect
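Cytotoxicity counterscreen: CellTiter-Fluor fluorescence was measured in A549 ARE_Fluc cells after 18-24 h of compound exposure in a concentration series. The subsequent BugLite luminescent read reports ARE-luciferase activity.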
KB-3-1 cytotox – kills parental KB-3-1 adenocarcinoma cells | KB-3-1 viability, CellTiter-Glo ATP luminescence, 72 h | Potency, µM (series often up to 46.1 µM), hits mostly cytotoxic | 400,000 tested, 1.4% active | AID 1347075; note: potency is the fitted concentration of half-maximal effect; nearly all actives have a fitted effect of over 60% in size
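Using CellTiter-Glo luminescence, growth of non-resistant KB-3-1 adenocarcinoma cells is assessed 72 h after pin-tool compound addition at 37 °C. Normalized responses across the concentration series yield fitted curves.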
Giardia kill – kills Giardia lamblia; activity change, % at 7.66 µM, hits read low; 340,000 tested, 0.15% active; AID 540267; Giardia lamblia trophozoite viability; in the data active = activity change below about -80%; inconclusive = between about -30% and that limit;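 note: parasites exposed to compound for two days anaerobically before the ATP read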
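Luminescence from cellular ATP indicates surviving trophozoites (100 cells/well) following 48 hrs anaerobic compound treatment at 37 deg C; signal develops 15-30 min at room temperature.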
Nrf2 inh – Nrf2 pathway inhibition. A549 ARE-Fluc reporter, luciferase luminescence, 18-24 h. Potency, µM (highest dose often 46 µM), for inactives: top-dose activity change, negative = inhibition, hits mostly inhibitors. 360,000 tested, 2.1% active. AID 504444; note: potency is the fitted concentration of half-maximal effect; nearly all actives have a fitted effect of over 60% in size
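Two sequential reads on A549 ARE_Fluc cells exposed to compound for 18-24 h: a CellTiter-Fluor fluorescence read for viability, then a luciferase luminescence read for Nrf2/ARE activity.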
PI4K2A block – blocks human PI4K2A kinase activity. Q9BTU6. purified PI4K2A, ADP-Glo luminescence, 1 h; active compounds read low. activity change, negative = inhibition, % at 76.9 µM. 420,000 tested, 0.13% active. AID 1346378; in the data active = activity change below about -50%; inconclusive = mostly about -30% to -49%;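 note: -100% = wells without enzyme as full effect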
Target sequence (Q9BTU6 whole entry, looked up): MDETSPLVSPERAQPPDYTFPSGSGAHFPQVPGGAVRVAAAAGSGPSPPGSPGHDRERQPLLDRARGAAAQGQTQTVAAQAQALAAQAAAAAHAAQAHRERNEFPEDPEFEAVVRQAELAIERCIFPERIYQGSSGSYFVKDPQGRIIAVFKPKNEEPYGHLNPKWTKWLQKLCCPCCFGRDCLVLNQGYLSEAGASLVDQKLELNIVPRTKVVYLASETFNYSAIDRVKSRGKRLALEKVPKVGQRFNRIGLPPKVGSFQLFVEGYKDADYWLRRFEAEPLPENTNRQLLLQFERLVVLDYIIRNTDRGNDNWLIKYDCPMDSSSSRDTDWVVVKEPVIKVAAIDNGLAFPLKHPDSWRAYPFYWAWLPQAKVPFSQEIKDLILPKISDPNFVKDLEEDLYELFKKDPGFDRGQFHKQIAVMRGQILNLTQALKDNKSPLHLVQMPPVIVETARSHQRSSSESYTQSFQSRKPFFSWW
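PI4K2A activity was measured by ADP-Glo luminescence: enzyme (4 ug/mL stock) and phosphatidylinositol (1.2 mM stock) in Tris pH 7.5/MgCl2/EGTA/Triton X-100 buffer were reacted with ATP (300 microM stock) for one hour at ambient temperature.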
KB-V1 MDR tox – KB-V1 MDR subline cytotoxicity; KB-V1 MDR cells viability, CellTiter-Glo, 72 h; Potency, µM (top dose mostly 46.1 µM), hits mostly cytotoxic; 400,000 tested, 3.4% active; AID 1347076; note: potency is the fitted concentration of half-maximal effect; nearly all actives have a fitted effect of over 60% in size
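Cytotoxicity toward P-gp-expressing KB-V1 cells was determined as loss of CellTiter-Glo luminescence after 72 h at 37 degrees C. Compounds were tested in quantitative HTS format across a concentration range, with curves fitted to normalized data.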
The depositor's hits bear a star; i = inactive; ? = inconclusive; nt = no result given; ! = a repeat was not active. A selection: hits, their analogues and other compounds. The true share with any hit is near 5.7%. Unless noted, calls come from the whole dose curve; as a rule, active = well fitted curve in the direction sought with a large enough effect; inconclusive = small, poorly fitted or top-dose-only effect, or another doubt; inactive = no such curve, though single readings can be large; an effect the other way counts as inactive or inconclusive. Unless noted, % is set by controls: 0 for no effect and ±100 for the full control effect.

SMILES	A549 viability	KB-3-1 cytotox	Giardia kill	Nrf2 inh	PI4K2A block	KB-V1 MDR tox
CCCN1C(=O)c2[nH]nc(-c3ccccc3O)c2C1c1ccc(OCc2ccccc2)c(OC)c1 (configuration not stated)	?	20.6µM*	nt	?	1.5	?
COc1ccc(Cn2cc(COC(=O)NCCc3c[nH]c4ccccc34)nn2)cc1	nt	nt	nt	nt	-0.7	nt
O=C(c1cccc(Oc2ccccc2)c1)N1CCC(Oc2cccnc2)CC1	nt	nt	nt	nt	-1.8	nt
CC1=CC(=O)C(C(C)C)=C/C1=N/OS(=O)(=O)c1ccccc1	?	?	-8.9	?	-10.2	20.6µM*
CCOc1cc(C2Nc3ccccc3C(=O)N2Cc2ccco2)ccc1O (configuration not stated)	-2.7%	i	7.0	26.1%	nt	i
Cc1nc(CC(=O)Nc2cccc(C)c2C)cs1	4.0%	nt	nt	?	0.5	nt
C=CCc1c(C)nc(-c2ccccc2)nc1N/N=C(\C)c1ccc(N)cc1	10.1%	?	-0.3	0.3%	10.9	23.1µM*
Cc1ccc(-c2noc(CCC(=O)N3CCCc4ccccc43)n2)cc1	-4.2%	i	-11.9	?	5.9	23.1µM*
Cc1cccc(C)c1NC(=O)CSc1ncnc2[nH]ncc12	-0.2%	i	-0.2	-10.7%	1.6	?
COc1cc(CNC(=O)c2ccc3nc(CCc4ccccc4)oc3c2)cc(OC)c1OC	-7.7%	i	nt	nt	-0.9	i
CCOC(=O)c1[nH]c(C)c(C(=O)N2CCN(c3ccccc3)CC2)c1C	0.0%	i	-9.4	nt	-1.7	16.4µM*
CCC(=O)OCC(=O)C1(OC(=O)CC)[C@H](C)C[C@H]2[C@H]3[C@H]([C@@H](O)C[C@@]21C)[C@@]1(C)C=CC(=O)C=C1C[C@H]3Cl (some centres not stated)	-7.6%	i	13.5	0.0517µM*	4.4	i
CC(C)C[C@H](CO)N(Cc1ccccc1)S(=O)(=O)N(Cc1ccccc1)[C@@H](CO)CC(C)C	?	?	-21.4	-131.9%	-0.1	20.6µM*!
COc1cc(OC)cc(-c2cc3nc(C)c(CCC(=O)NCc4ccc(Cl)cc4)c(C)n3n2)c1	6.1%	i	nt	10.3µM*	-3.4	i
O=C(CCc1nc2ccccc2s1)N1CCN(c2ccccc2)CC1	-0.5%	i	1.9	?	-3.3	i
Cc1c(C(=O)NCc2ccc(C#N)cc2)sc(=O)n1Cc1ccccn1	nt	i	nt	nt	-3.8	?
CC(Nc1cc(N2CCN(C(=O)C(C)(C)C)CC2)ccc1[N+](=O)[O-])c1ccccc1 (configuration not stated)	?	?	15.2	?	2.5	10.3µM*
CC(C)N(Cc1nc(-c2ccc(Cl)cc2)no1)C(=O)C(c1ccccc1)c1ccccc1	-13.1%	?	-7.8	-12.0%	-3.3	?
COC(=O)[C@]12C[C@H](CC(=O)N3CCN(C(=O)C4CC4)CC3)C(=O)N(CCc3ccc(OC)c(OC)c3)C1=C[C@H](C1CCCC1)O[C@@H]2C	nt	nt	nt	nt	-5.5	nt
Oc1ccc(Cc2ccccc2)c2cccnc12	8.9%	23.1µM*	1.9	25.0%	-16.8	i
COCC1CCCN(C(=O)c2cc(COc3ccc4ncccc4c3)on2)C1 (configuration not stated)	-18.0%	nt	2.2	8.2µM*	-3.8	nt
O=C1c2ccccc2C(=O)c2c1ccc(C(=O)N1CCCCC1)c2NCCO	-13.2%	i	-17.9	-2.3%	-6.2	?
Cc1cc(C)cc(-n2ncc3c2CCCC3NC(=O)C2(C(N)=O)CC2)c1 (configuration not stated)	-1.4%	?	1.1	?	-5.2	?
CC(Oc1cccc(Cl)c1)C(=O)Nc1nc(-c2ccccn2)cs1 (configuration not stated)	?	?	14.7	16.4µM*	-3.9	i
CC(=O)Oc1ccc2c(c1)CC[C@@H]1[C@@H]2CC[C@]2(C)[C@@H](O)CC[C@@H]12	nt	nt	nt	nt	-0.9	nt
SMILES	A549 viability	KB-3-1 cytotox	Giardia kill	Nrf2 inh	PI4K2A block	KB-V1 MDR tox
Cc1c(OC(C)C(=O)NCc2ccncc2)ccc2c3c(c(=O)oc12)CCCC3 (configuration not stated)	-1.4%	i	18.6	23.1µM*	0.6	i
COc1ccccc1C(NC(C)=O)c1cc(Cl)c2cccnc2c1O (configuration not stated)	-12.2%	?	6.6	-5.0%	3.8	?
CC(=O)c1ccccc1S(=O)(=O)N1CCN(c2nc(-c3cccs3)nc3ccccc23)CC1	2.5%	nt	6.4	-20.1%	nt	nt
COc1ccc([N+](=O)[O-])cc1NC(=O)Nc1ccc(OC)c(OC)c1	-2.1%	i	14.4	-22.9%	3.6	?
NS(=O)(=O)c1ccc(CCNC(=O)CN2CCC(Cc3ccccc3)CC2)cc1	-9.7%	?	-1.2	20.6µM*	0.2	i
Clc1ccc2[nH]cc(-c3nnnn3-c3ccccc3)c2c1	-7.2%	18.4µM*	1.4	17.6%	-7.5	16.4µM*
CCc1cccc(NC(=O)Cn2cc(C(=O)c3ccncc3)c(=O)c3cc(C)c(C)cc32)c1	5.3%	nt	nt	nt	-3.0	nt
Cc1cc(=O)n(C)c(=O)n1CCCCCCOc1cccc([N+](=O)[O-])c1	0.1%	?	-14.4	?	-0.2	7.31µM*
O=S(=O)(NCc1cccnc1)c1cccn1-c1ncc(C(F)(F)F)cc1Cl	-11.5%	i	11.8	16.4µM*	-0.8	?
CCOC(=O)c1sc(NNC(=O)c2ccc(C)cc2)nc1C	0.6%	i	3.7	1.5%	-1.7	i
OC(CNCC1COc2ccccc2O1)COCc1cccs1 (configuration not stated)	?	?	-2.8	11.2%	17.6	20.6µM*
CSc1nc(N)nc(SCC(=O)Nc2cccc(F)c2)c1C#N	8.5%	?	6.9	?	-6.3	2.31µM*
COc1ccc(OC)c(CNc2ncnc3onc(C)c23)c1	2.6%	i	nt	-25.7%	-11.1	i
CCCCCn1c(=N)c(S(=O)(=O)c2ccc(Cl)cc2)cc2c(=O)n3cccc(C)c3nc21	1.6%	?	-3.5	-3.7%	1.1	8.2µM*
CC(C)(C)c1ccc(C(=O)Nc2cc(Cl)ccc2C(=O)O)cc1	nt	nt	nt	nt	4.9	nt
Cc1ccc(-c2nc3ccccc3o2)cc1NC(=S)NC(=O)/C=C/c1ccco1	-5.9%	13µM*	15.0	nt	6.0	?
COc1ccc(C(=O)Cn2c(C(C)=O)nc3ccccc32)cc1	-16.8%	?	-12.8	15.6%	-10.2	3.26µM*
COc1cccc(CNc2ccc(S(N)(=O)=O)cc2)c1OCc1ccccc1F	1.5%	?	-4.2	-16.4%	-2.9	20.6µM*
O=C1CN(C(=O)C2CCCCC2)C=CN1CCc1ccccc1Br	nt	nt	nt	nt	1.9	nt
CCC(C)NS(=O)(=O)c1ccc(S(=O)(=O)N2CCCC3(CCCCC3)C2)cc1 (configuration not stated)	-22.1%	5.8µM*	-16.5	20.6µM*	-2.7	3.66µM*
Cc1nc2ccc(C(=O)OC(C)C(=O)c3c(C)[nH]c4ccccc34)cc2nc1C (configuration not stated)	nt	i	nt	nt	nt	i
